Calls of active or inactive are those of the source.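 The calls were made as follows, unless noted: active = fluorescence ratio normalized to control raised more than 50% in primary screen plus both repeat runs; inactive = the rest.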
The compounds below were run on TRPC4 beta (transient receptor potential cation channel C4), mouse (assay: TRPC4 cation channel opening, retest – cell-based, Fluo4 calcium, HEK293 TRPC4beta/mu-opioid, duplicates, 10 µM, confirmation (AID 2426)). Conditions: Fluo4 calcium fluorescence, at 10 µM.

outcome, inactive:
CCC(O)(c1ccc(OC)cc1)C(CN1CCOCC1)c1ccccc1 (stereo not given)
COc1ccc(Nc2cc(C)nc3ccc(OC)cc23)cc1
Cc1ccc(C(C)(C)C)cc1S(=O)(=O)Nc1nc2ccccc2nc1Cl
CN(C)C(CNC(=O)c1ccccc1OCc1ccc(Cl)cc1)c1ccco1 (stereo not given)
COc1ccc(-c2csc(NC(=O)Cc3cccc4ccccc34)c2C(=O)O)cc1
CC1CCN(C(C)C(=O)Nc2ccccc2-c2ccccc2)CC1 (stereo not given)
O=c1c2ccccc2nc(SCc2ccccc2)n1CC1CCCO1 (stereo not given)
CC(=O)Nc1cccc(C(=O)NCC2(N3CCCCC3)CCCCC2)c1
Cc1ccn2cc(CCNC(=O)c3ccc(Br)o3)nc2c1
CCOc1ccc2ccccc2c1CNCCc1ccc(S(N)(=O)=O)cc1
CCc1cccc(OCC(=O)Nc2ccc(C(=O)O)cc2NC(=O)COc2cccc(CC)c2)c1
COc1ccc(CN2CCN(C(=O)c3ccc(F)cc3)CC2)c(OC)c1
CCOc1ccc(Br)cc1/C=N/O
CCC1CCCCN1Cc1nc2c(c(=O)n(C)c(=O)n2C)n1Cc1ccccc1 (stereo not given)
O=C(c1ccc2c(c1)OCO2)C1CCCN(Cc2ccccc2OC(F)F)C1 (stereo not given)
O=C(Nc1ccccc1N1CCN(C(=O)c2ccccc2)CC1)c1ccc(Br)o1
Cc1ccc(C(=O)C2=C(O)C(=O)N(Cc3cccnc3)C2c2ccc(Cl)c(Cl)c2)o1 (stereo not given)
Cc1cccc(CCN(C(=O)c2snc(C(N)=O)c2N)C(C(=O)NCC2CCCO2)c2ccc(F)cc2)c1 (stereo not given)
Cc1ccc(NC(=O)c2cc(N3C(=O)C=CC3=O)ccc2N2CCOCC2)cc1
Fc1ccccc1Sc1ccccc1CNC1=NCCN1
CC(C)C(NC(=O)c1ccc(C(C)(C)C)cc1)C(=O)NCC(c1ccccc1)N(C)C (stereo not given)
COCCn1c(SCC(=O)c2ccccc2)nc2ccccc2c1=O
COc1ccc(SC[C@H](Cc2ccccc2)N2CCN(C)CCC2=O)cc1
O=C(CCCSc1nc2ccccc2[nH]1)NCc1ccccc1Cl
CCOC(=O)C1(Cc2ccccc2)CCN(CC2CC=CCC2)CC1 (stereo not given)
CCn1c(NCc2c[nH]c3ccccc23)nc2ccccc21
COc1ccc(C(CNC(=O)c2oc3ccc(F)cc3c2C)N2CCCCC2)cc1 (stereo not given)
CCC(=O)N1CCc2cc(S(=O)(=O)NCCN3CCCCC3CC)ccc21 (stereo not given)
Nc1cc(N2CCCCC2)c([N+](=O)[O-])cc1Cl
Cc1c(CCOC(=O)c2cccc([N+](=O)[O-])c2)sc[n+]1CC(=O)c1ccccc1
CCOc1cc(CNCCCN2CCOCC2)cc(Br)c1OCc1ccccc1Cl
Cc1ccc(Sc2ccc(CO)cc2[N+](=O)[O-])cc1
Cc1ccc(Cn2c(Cc3ccccc3)nc3ccccc32)cc1
CC1CCc2c(sc(/N=C/N(C)C)c2C#N)C1 (stereo not given)
COc1ccccc1N1CCN(CC(C)N(C(=O)C2CCCCC2)c2ccccn2)CC1 (stereo not given)
CCN(CC)c1ncnc2scc(C3COc4ccccc4O3)c12 (stereo not given)
COc1ccc(Sc2nc(-c3ccccc3)ncc2C(=O)O)cc1
Cc1cccc(CN2CCCC(C(=O)Nc3ccccc3Oc3cccnc3)C2)c1 (stereo not given)
Cn1nnnc1SCCNCc1ccccc1OCc1ccc(Cl)cc1
O=C(C[n+]1cccc(CNC(=O)c2ccc(OC(F)F)cc2)c1)Nc1ccc(SC(F)F)cc1

The compounds below were run on transient receptor potential cation channel C4 beta (TRPC4), mouse (assay: TRPC4 cation channel opening, second retest – cell-based, second round, Fluo4, HEK293 TRPC4beta/mu-opioid, 1 µM, confirmation (AID 2461;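 active = primary screen active and over 50% activation in each of two duplicate runs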)). Conditions: Fluo4 calcium fluorescence, at 1 µM.

outcome, inactive:
CCC(O)(c1ccc(OC)cc1)C(CN1CCOCC1)c1ccccc1 (stereo not given)
COc1ccc(Nc2cc(C)nc3ccc(OC)cc23)cc1
Cc1ccc(C(C)(C)C)cc1S(=O)(=O)Nc1nc2ccccc2nc1Cl
CN(C)C(CNC(=O)c1ccccc1OCc1ccc(Cl)cc1)c1ccco1 (stereo not given)
COc1ccc(-c2csc(NC(=O)Cc3cccc4ccccc34)c2C(=O)O)cc1
CC1CCN(C(C)C(=O)Nc2ccccc2-c2ccccc2)CC1 (stereo not given)
O=c1c2ccccc2nc(SCc2ccccc2)n1CC1CCCO1 (stereo not given)
CC(=O)Nc1cccc(C(=O)NCC2(N3CCCCC3)CCCCC2)c1
Cc1ccn2cc(CCNC(=O)c3ccc(Br)o3)nc2c1
CCOc1ccc2ccccc2c1CNCCc1ccc(S(N)(=O)=O)cc1
CCc1cccc(OCC(=O)Nc2ccc(C(=O)O)cc2NC(=O)COc2cccc(CC)c2)c1
COc1ccc(CN2CCN(C(=O)c3ccc(F)cc3)CC2)c(OC)c1
CCOc1ccc(Br)cc1/C=N/O
CCC1CCCCN1Cc1nc2c(c(=O)n(C)c(=O)n2C)n1Cc1ccccc1 (stereo not given)
O=C(c1ccc2c(c1)OCO2)C1CCCN(Cc2ccccc2OC(F)F)C1 (stereo not given)
O=C(Nc1ccccc1N1CCN(C(=O)c2ccccc2)CC1)c1ccc(Br)o1
Cc1ccc(C(=O)C2=C(O)C(=O)N(Cc3cccnc3)C2c2ccc(Cl)c(Cl)c2)o1 (stereo not given)
Cc1cccc(CCN(C(=O)c2snc(C(N)=O)c2N)C(C(=O)NCC2CCCO2)c2ccc(F)cc2)c1 (stereo not given)
Cc1ccc(NC(=O)c2cc(N3C(=O)C=CC3=O)ccc2N2CCOCC2)cc1
Fc1ccccc1Sc1ccccc1CNC1=NCCN1
CC(C)C(NC(=O)c1ccc(C(C)(C)C)cc1)C(=O)NCC(c1ccccc1)N(C)C (stereo not given)
COCCn1c(SCC(=O)c2ccccc2)nc2ccccc2c1=O
COc1ccc(SC[C@H](Cc2ccccc2)N2CCN(C)CCC2=O)cc1
O=C(CCCSc1nc2ccccc2[nH]1)NCc1ccccc1Cl
CCOC(=O)C1(Cc2ccccc2)CCN(CC2CC=CCC2)CC1 (stereo not given)
CCn1c(NCc2c[nH]c3ccccc23)nc2ccccc21
COc1ccc(C(CNC(=O)c2oc3ccc(F)cc3c2C)N2CCCCC2)cc1 (stereo not given)
CCC(=O)N1CCc2cc(S(=O)(=O)NCCN3CCCCC3CC)ccc21 (stereo not given)
Nc1cc(N2CCCCC2)c([N+](=O)[O-])cc1Cl
Cc1c(CCOC(=O)c2cccc([N+](=O)[O-])c2)sc[n+]1CC(=O)c1ccccc1
CCOc1cc(CNCCCN2CCOCC2)cc(Br)c1OCc1ccccc1Cl
Cc1ccc(Sc2ccc(CO)cc2[N+](=O)[O-])cc1
Cc1ccc(Cn2c(Cc3ccccc3)nc3ccccc32)cc1
CC1CCc2c(sc(/N=C/N(C)C)c2C#N)C1 (stereo not given)
COc1ccccc1N1CCN(CC(C)N(C(=O)C2CCCCC2)c2ccccn2)CC1 (stereo not given)
CCN(CC)c1ncnc2scc(C3COc4ccccc4O3)c12 (stereo not given)
COc1ccc(Sc2nc(-c3ccccc3)ncc2C(=O)O)cc1
Cc1cccc(CN2CCCC(C(=O)Nc3ccccc3Oc3cccnc3)C2)c1 (stereo not given)
Cn1nnnc1SCCNCc1ccccc1OCc1ccc(Cl)cc1
O=C(C[n+]1cccc(CNC(=O)c2ccc(OC(F)F)cc2)c1)Nc1ccc(SC(F)F)cc1
